Screening data: PubChem, several laboratories
An excerpt weighted towards active compounds, which were near 2.9% of everything screened.
CF NFkB inh = inhibitors of cystic fibrosis induced NF-kB | KKLEB NF-kB-GFP reporter, PAF-induced, GFP fluorescence overnight | inhibition, % at 5 µM | 0.86% of 360,000 active | AID 588850;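 active = at least 50% inhibition at 5 µM, scaled per plate between neutral and stimulator controls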;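 note: PAF is a Pseudomonas aeruginosa culture filtrate used as stimulus; plate controls were PAF-stimulated DMSO wells for no effect and unstimulated DMSO wells for full effect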
EBV LMP1 NFkB = inhibitors of Epstein-Barr LMP1-induced NF-kappaB reporter; 0.69% of 350,000 active; inhibition, % at 12.5 µM; AID 504558; LMP1-induced NF-kappaB luciferase reporter cells, luminescence; in the data active = inhibition above about 41%; inconclusive = no clear call, values can overlap the other calls;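 note: 0% = neutral control wells and 100% = reference inhibitor control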
Shn3 3UTR inh = inhibitors of Schnurri-3 3'UTR reporter in osteoblasts | AID 588674 | inhibition, % at 12.5 µM | Clone20 osteoblast Shn3 3'UTR firefly luciferase, 24 h | 0.52% of 360,000 active;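 active = mean inhibition of at least 75% with every replicate also reaching 75%; inconclusive = mean inhibition at least 75% but some replicate below; inactive = mean inhibition below 75%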;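 note: 0% = median of neutral control wells and 100% = pilot-screen positive control compound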
MITF TRPM1 inh = inhibitors of MITF-driven TRPM1 promoter in melanoma cells | SK-MEL-5 TRPM1 promoter luciferase, 24 h | inhibition, % at 12.5 µM | 0.83% of 330,000 active;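 active = mean inhibition across replicates of 60% or more, whatever share of single replicates reaches that level; inconclusive = some that reach 60%, reason not given; inactive = mean inhibition across replicates below 60%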
Peg3 prom inh = reduces Peg3 promoter-driven luciferase expression in HeLa; AID 588405; HeLa PEG-Prom luciferase reporter, luminescence, overnight; 1.7% of 360,000 active; inhibition, % at 20 µM;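 active = inhibition of at least 50% at 20 µM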
KKLEB tox = counter-screen for CF NF-kB inhibitors: cytotoxicity; KKLEB CF airway cells viability, ATPlite luminescence, overnight; stronger effect = lower value; cells stimulated with P. aeruginosa culture filtrate; activity change (cytotoxicity), % at 5 µM; 0.36% of 360,000 active;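 active = corrected activity change at or below -50% at 5 µM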
An asterisk follows results filed as active; ? = inconclusive; nt = not tested or not shown; ! = a repeat was not active.

SMILES	CF NFkB inh	EBV LMP1 NFkB	Shn3 3UTR inh	MITF TRPM1 inh	Peg3 prom inh	KKLEB tox
C#CC[N+](C)(C)CCCCCCCCCC	52.0*	13.7	43.5	12.1	34.2	-32.8
CCOC(=O)C1C(=O)C=C(c2ccc(C)cc2)CC1c1ccco1 (stereo not drawn)	-17.3	47.7*	-29.4	-35.1	-44.8	-1.3
NC(Cc1ccc(C(F)(F)F)cc1)c1csc(NC(=O)NCCc2ccccc2)n1 (stereo not drawn)	35.5	nt	52.1	nt	108.7*	-31.8
COc1ccc(CC(N)c2csc(NC(=O)Nc3ccccc3C(C)C)n2)cc1 (stereo not drawn)	-27.9	nt	9.5	nt	100.0*	10.3
COc1ccc(C)cc1NC(=O)COC(=O)c1c(-c2ccccc2)noc1C	-9.6	3.5	8.6	nt	3.2	-0.2
CC(C)(C)c1ccc(OCC(=O)NNC(=S)NC(=O)c2ccco2)c(Br)c1	58.4*	12.2	46.5	19.9	26.9	-78.2*
NC(c1ccccc1)c1csc(NC(=O)Nc2ccccc2Oc2ccccc2)n1 (stereo not drawn)	22.6	nt	-9.1	nt	82.4*	-25.2
CCC[C@@H](CNC)NC[C@H](Cc1ccccc1)NCCCCc1ccccc1	5.1	-12.3	49.3	93.6*	99.2*	-15.7
O=c1c2ccccc2cnn1CCOc1ccccc1	-27.1	74.1*	58.2	58.4	43.8	3.1
Brc1ccc2[nH]c3c(c2c1)CCC3	3.2	-1.7	5.2	-2.6	13.8	-2.5
Clc1ccccc1-c1nc(N/N=C/c2cccnc2)c2ccccc2n1	-7.6	1.7	-1.0	-2.9	31.3	6.3
CCCCCn1c(N2CCOCC2)nc2c1c(=O)n(CC(N)=O)c(=O)n2C	7.8	64.2*	10.5	-3.7	-4.3	3.7
CCCCCCCCC(c1nc2ccccc2[nH]1)N1CCN=C(c2ccccc2)C1=O (stereo not drawn)	-13.2	nt	-13.1	nt	8.2	-15.2
CCOC(=O)c1sc(NC(=O)Nc2cccc(Cl)c2)cc1C	60.1*	-18.2	23.8	-59.7	-123.6	-63.5*
CNC[C@@H](Cc1ccccc1)NC[C@@H](CC1CCCCC1)NCCCc1ccccc1	84.6*	-40.5	-1.7	98.5*	99.2*	-95.8*
COc1ccc(CC(=O)OCC(=O)N2CCN(S(=O)(=O)c3ccc(C)cc3C)CC2)cc1	-0.5	69.1*	-16.3	-1.0	2.0	-2.0
O=C1C=CC(=O)N1c1cccc(-c2ccccc2)c1	7.5	22.7	61.5	-9.9	108.5*	4.7
CC1CCC(C(C)C)C(OC(=O)Cn2c(-c3ccc(Cl)cc3)[n+](C)c3ccccc32)C1 (stereo not drawn)	55.8*	10.4	68.0	89.5*	75.6*	-58.0*
C[C@H]1CN([C@@H](C)CO)C(=O)c2cc(Br)cnc2O[C@@H]1CN(C)C(=O)Nc1ccc(C(F)(F)F)cc1	-6.8	-3.3	-8.1	nt	-7.9	4.4
O=C(COC(=O)c1cc([N+](=O)[O-])ccc1N1CCOCC1)Nc1ccc(Cl)cc1	10.6	13.5	15.6	1.5	31.1	-13.5
CN(CC(=O)NC1CCCCC1)S(=O)(=O)c1ccc(Cl)cc1	4.1	16.3	2.3	8.8	90.9*	-2.1
CC(C)CCSc1nc(N)c(C#N)cc1C#N	51.2*	11.8	7.7	-15.6	-40.5	0.2
Cc1cc(C(=O)CCl)c(C)n1-c1cccc([N+](=O)[O-])c1	30.8	10.9	26.3	40.7	105.4*	-19.2
Cc1ccccc1OCc1n(CC(=O)OC2CC(C)CCC2C(C)C)c2ccccc2[n+]1C (stereo not drawn)	83.2*	-4.3	5.9	97.4*!	102.0*	-82.7*
COc1c(C)cc(C(O)c2ncc(-c3ccccc3C(F)(F)F)[nH]2)cc1C (stereo not drawn)	10.4	nt	10.6	nt	15.2	-6.8
SMILES	CF NFkB inh	EBV LMP1 NFkB	Shn3 3UTR inh	MITF TRPM1 inh	Peg3 prom inh	KKLEB tox
CC(C)Oc1cc(F)ccc1-c1cc(C(=O)Nc2cccc(C(F)(F)F)c2)[nH]n1	14.6	nt	47.5	nt	37.7	-6.3
Cc1ccc(C(=O)Nc2nnc(COCCO)s2)cc1	-4.8	nt	-61.5	nt	-51.8	-8.0
CCN(CC)C(=O)C1CCCN(c2ncnc3c2cnn3-c2cccc(C)c2)C1 (stereo not drawn)	3.9	15.7	33.0	16.9	-6.2	-1.3
C/C(Cl)=C\C[N+](C)(C)CC(=O)OCCc1ccccc1	-10.4	nt	-0.5	nt	-3.4	-0.9
COC(=O)c1cc(S(=O)(=O)Nc2cccc(OC)c2)cn1C	1.3	-12.7	1.0	11.9	51.8*	-1.6
Cc1cc(NC(=O)Nc2ccc(Cl)c(Cl)c2)no1	22.3	6.6	-17.7	-15.9	-97.5	10.2
COc1ccc(-c2ccc3c(c2)C2CC3CCN2)cc1 (stereo not drawn)	13.0	-1.5	-36.8	-6.0	-7.5	5.2
COc1ccccc1N1CCN(c2nc3ccccc3nc2C(C#N)C(=O)OC(C)C)CC1 (stereo not drawn)	19.6	11.5	12.9	3.4	22.1	-7.3
Cc1cccc(Oc2cc(NC(=O)c3ccccc3)cc([N+](=O)[O-])c2)c1	14.2	11.4	87.4*	-4.0	39.0	-3.5
CNC[C@@H]1OCc2cnnn2CCCC(=O)N([C@H](C)CO)C[C@H]1C	-25.2	1.4	2.3	nt	-10.1	2.1
CCN1CCN(C2=C(NS(=O)(=O)c3ccccc3)C(=O)c3ccccc3C2=O)CC1	-17.2	nt	2.3	67.2*	23.3	13.9
COc1ccc(-c2cc(NC(C)=O)c3ncc(-c4ccc(OC)c(OC)c4)n3c2)cc1OC	-11.1	nt	16.0	nt	36.9	0.8
O=C(N/N=C/c1ccc(O)cc1O)c1ccncc1	8.0	16.5	3.8	32.1	33.0	-8.4
COc1ccc(CC(N)c2csc(NC(=O)Nc3ccccc3Cc3ccccc3)n2)cc1 (stereo not drawn)	3.2	nt	48.4	nt	104.0*	3.3
O=C1CC[C@@H](C(=O)N2CSC[C@@H]2C(=O)Nc2cccc(C(F)(F)F)c2)N1	-5.7	1.4	-43.8	nt	-4.4	2.5
NC(Cc1ccc(F)cc1)c1csc(Nc2ccc(C(F)(F)F)cn2)n1 (stereo not drawn)	35.0	nt	19.3	nt	95.1*	-9.6
CC(C)C[C@@H](CN1CCC[C@@H]1CN1C(=S)NC[C@@H]1Cc1ccccc1)N1C[C@H](Cc2ccc(O)cc2)N(CC2CCCCC2)C1=S	22.8	nt	-63.9	nt	-11.6	-10.5
CCN(CC)S(=O)(=O)c1ccc(SCC(=O)c2c(N)n(C3CC3)c(=O)[nH]c2=O)nc1	1.8	0.1	-3.5	nt	15.6	-4.3
CC12CC3CC1C(C(=O)O2)C3C(=O)O (stereo not drawn)	-15.9	3.8	-25.5	3.8	3.6	8.5
COc1ccc(C=CC(=O)c2ccc(OCc3ccccc3)c(OC)c2)cc1OC	-22.1	7.5	-14.6	nt	29.6	1.8
Cc1cc(NCCCn2ccnc2)n2ncc(-c3ccccc3)c2n1	0.2	50.3*	46.4	57.9	19.9	-32.3
Cc1ccccc1OCC(O)Cn1c(=N)n(Cc2ccccc2)c2ccccc21 (stereo not drawn)	8.8	-3.9	87.2*	17.7	110.4*	-10.5
